Assay results published in PubChem BioAssay (NCI).
This is part of a sample that, as a whole, favours compounds with a hit. Of some 79,000 tested, about 15% had one in any assay. Calls of active or inactive are those of the source. Cut-off read from the data, not from the text of the source: active = growth inhibition above about 70%; inactive = the rest.

What was measured:
[1] = NCI Yeast Anticancer Drug Screen. Data for the rad50 strain (AID 155);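 note: 0% = growth of vehicle-only cultures of the same strain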; settings: S. cerevisiae rad50 strain growth inhibition; at 50.0 µM; active compounds read high
Procedure, shortened: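 Relative growth inhibition (compound vs vehicle) was measured in yeast with a defined repair-gene alteration.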

[2] = NCI Yeast Anticancer Drug Screen. Data for the mec2-1 strain (AID 157); settings: S. cerevisiae mec2-1 strain, at 50.0 µM, active compounds read high
Procedure, shortened: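 Mutant yeast (mec2-1) grown with compound; growth inhibition relative to vehicle control reported.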

[3] = NCI Yeast Anticancer Drug Screen. Data for the sgs1 mgt1 strain (AID 161);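 note: 0% = growth of cultures given vehicle only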; settings: S. cerevisiae sgs1 mgt1 strain, at 50.0 µM, active compounds read high
Procedure, shortened: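 Growth of a repair-deficient yeast mutant was monitored after compound treatment and expressed as inhibition relative to vehicle-treated cultures.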

[4] = NCI Yeast Anticancer Drug Screen. Data for the cln2 rad14 strain (AID 165);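 note: 0% = growth equal to vehicle treated cultures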; settings: S. cerevisiae cln2 rad14 strain, at 50.0 µM, active compounds read high
Procedure, shortened: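 Readout is yeast growth inhibition versus vehicle-treated controls, using a strain with cln2 and rad14 alterations exposed to compound.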

[5] = NCI Yeast Anticancer Drug Screen. Data for the bub3 strain (AID 167); settings: S. cerevisiae bub3 mutant strain, at 50.0 µM, active compounds read high
Procedure, shortened: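 Screening used yeast with an engineered genetic alteration affecting cell cycle control. Compound-exposed cultures were compared with vehicle cultures, and reduced growth was taken as inhibition.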

[6] = NCI Yeast Anticancer Drug Screen. Data for the mlh1 rad18 strain (AID 175); settings: S. cerevisiae mlh1 rad18 strain growth inhibition; at 50.0 µM; active compounds read high
Procedure, shortened: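 Genetically defined yeast (DNA repair-deficient) exposed to compounds; growth inhibition determined relative to vehicle.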

Measured: growth inhibition

Cc1c2cnccc2c(C)c2c1c1ccccc1n2CCCCCC#N
active: [1] 98.8% | [2] 99.1% | [3] 99.2% | [4] 98.1% | [5] 98.5% | [6] 98.8%

COC(=O)n1sc(SC)nc1=N
inactive: [1] 3.75% | [2] -3.95% | [3] -8.9% | [4] -14.3% | [5] -17.1% | [6] 3.55%

Nc1ncc2c(n1)-c1ccccc1OC2N1CCOCC1 (stereo unspecified)
inactive: [1] 28% | [2] 2.15% | [3] -0.45% | [4] 2% | [5] -22.6% | [6] -7.8%

CCOc1c(C)cc(C(C)c2cc3c(cc2OC)OCO3)cc1C (stereo unspecified)
inactive: [1] 19.2% | [2] 26% | [3] 23.5% | [4] 17.4% | [5] 51.4% | [6] 25.1%

O=C1CC2(CCN(Cc3ccccc3)CC2)C(=O)N1N1CCCCC1
inactive: [1] 50.9% | [2] 33.3% | [3] 57.8% | [4] 41.9% | [5] 43.8% | [6] 50.4%

CN1CCC(CC(O)(c2ccccc2)C2CCCCC2)C1 (stereo unspecified)
inactive: [1] -5.9% | [2] -14.1% | [3] -2.3% | [4] -24.4% | [5] 4.2% | [6] -20.9%

CC1=C(C(=O)Nc2cc(F)c(F)cc2F)C(c2cccc([N+](=O)[O-])c2)C(C(=O)Nc2ccccc2C(F)(F)F)=C(C)N1 (stereo unspecified)
inactive: [1] 20.4% | [2] 21.8% | [3] 8.4% | [4] 2.15% | [5] 9.75% | [6] -2.65%

CCCCNC(=O)C(c1ccccc1)c1ccccc1
inactive: [1] 22.1% | [2] 14.9% | [3] 10.8% | [4] -12.3% | [5] 14.3% | [6] 4.2%

CN(C)CCCN1CCc2c([nH]c3ccccc23)C1c1cccnc1 (stereo unspecified)
inactive: [1] -3.35% | [2] -14.8% | [3] -0.45% | [4] -0.75% | [5] -6.2% | [6] -21.1%

COC1CC(OC(=O)c2ccccc2)C(OC(=O)c2ccccc2)C(CBr)O1 (stereo unspecified)
active: [1] 85.3% | [2] 90.2% | [3] 88.6% | [4] 91% | [5] 80.1% | [6] 89.1%

CP(=O)(CCSc1ccccc1)c1ccccc1 (stereo unspecified)
inactive: [1] -12.5% | [2] -20.5% | [3] -0.85% | [4] 23.6% | [5] -10.7% | [6] -21.1%

OC1c2ccccc2CC1Br (stereo unspecified)
inactive: [1] -4.8% | [2] -3.8% | [3] -9.25% | [4] -25.4% | [5] 7.65% | [6] -8.15%

COc1ccc([N+](=O)[O-])cc1NC(=S)NC(=O)c1cccc(Br)c1
inactive: [1] -8.6% | [2] 4.2% | [3] -0.1% | [4] -63.6% | [5] 3.7% | [6] 1.55%

CC(=O)Nc1c([N+](=O)[O-])cc(C2CCCCC2)cc1[N+](=O)[O-]
inactive: [1] -8.05% | [2] -7.25% | [3] 4.25% | [4] -34.5% | [5] 23.2% | [6] -9.85%

CS(=O)(=O)C(CCC(=O)c1ccc2ccccc2c1)C(=O)c1ccccc1 (stereo unspecified)
inactive: [1] 3.1% | [2] -12.7% | [3] 5.3% | [4] 20.4% | [5] -2.4% | [6] -7.15%

COc1ccc2nc(C)cc(N=[N+]=[N-])c2c1
inactive: [1] -34.6% | [2] 1.45% | [3] -16.5% | [4] -46.5% | [5] 8.55% | [6] 10.6%

Cc1ccccc1NCc1ccccc1[N+](=O)[O-]
inactive: [1] 23.9% | [2] 11.1% | [3] 14.8% | [4] -28.6% | [5] -14.6% | [6] 18.9%

O=c1c(F)cn2c(=O)n1CCCCCCCn1c(=O)c(F)cn(c1=O)CCCCCCC2
inactive: [1] 1.3% | [2] -24.4% | [3] 1.65% | [4] 0.7% | [5] -13.4% | [6] 1.55%

c1ccc(-c2nc(-c3ccccn3)cc3ccccc23)cc1
inactive: [1] -2.05% | [2] -17.6% | [3] 10% | [4] 2.8% | [5] 5.4% | [6] 18.8%

CCCCCCCCSC#N
inactive: [1] 7.95% | [2] -11% | [3] -3.6% | [4] 23.9% | [5] 2% | [6] -1.4%

Cc1c(CCCl)c(Cl)n2c(nc3ccccc32)c1C#N
inactive: [1] 38.7% | [2] 20.8% | [3] 39.4% | [4] 32.5% | [5] 22.8% | [6] 57.1%

CC1(C)OC(=O)N=C1c1ccc(F)cc1
inactive: [1] -9.3% | [2] 7.7% | [3] -1.25% | [4] 2% | [5] -1.65% | [6] 17.4%

CCC(SC)C(=O)c1ccccc1 (stereo unspecified)
inactive: [1] -7.55% | [2] -11.6% | [3] 0.5% | [4] -12.4% | [5] -33.8% | [6] -12.8%

C=CCOC(=O)/C=C/C
inactive: [1] 7% | [2] 2.7% | [3] -4.05% | [4] -11.3% | [5] -2.55% | [6] -1.35%

CSCCC(NC(=O)c1ccccc1)C(=O)O (stereo unspecified)
inactive: [1] -2.95% | [2] -15% | [3] 1.35% | [4] 3.85% | [5] 3.3% | [6] -10.6%

O=S1OC(c2ccccc2)C(c2ccccc2)O1 (stereo unspecified)
inactive: [1] -2.1% | [2] -10.5% | [3] -4.55% | [4] 11.8% | [5] -1.45% | [6] -7.7%

COc1ccccc1NC(=O)C1=C(C)NC(C)=C(C(=O)Nc2ccccc2OC)C1C1=CC=COC1
inactive: [1] -30.4% | [2] -12.8% | [3] -25.9% | [4] -1.1% | [5] 13.1% | [6] -15.5%

CC(=O)Nc1cc2cc(Br)ccc2oc1=O
inactive: [1] 28.9% | [2] 33.4% | [3] 18.9% | [4] 40% | [5] 50.1% | [6] 36.3%

COc1ccc2c(c1OC)Oc1c(OC)ccc3c1C(C2)N(C)C[C@@H]3O (stereo partly specified)
inactive: [1] 10.1% | [2] 3.25% | [3] -7.6% | [4] -0.6% | [5] 26.1% | [6] -5.5%

OC1CC2CCC(C1)N2c1ccccc1 (stereo unspecified)
inactive: [1] 2.35% | [2] 4.95% | [3] 16.6% | [4] -29.9% | [5] 19.1% | [6] 14.3%

CC(C)(C)C(=O)CC(=O)C(C)(C)C
inactive: [1] -3.9% | [2] -9.5% | [3] 2.25% | [4] -57.4% | [5] -2.8% | [6] -15.8%

c1ccc2c(c1)[nH]c1c2ncc2[nH]c3ccccc3c21
inactive: [1] -2.7% | [2] 2.85% | [3] -7.35% | [4] -60.2% | [5] -1.8% | [6] 7.25%

O=S(=O)(Nc1ccn(-c2ccccc2)n1)c1ccc(NCc2c3ccccc3nc3cc(Cl)ccc23)cc1
inactive: [1] 17.1% | [2] 21.2% | [3] 15.8% | [4] -24.2% | [5] -13.6% | [6] 23.6%

CCOc1c(Cl)c(Cl)c(Cl)c(Cl)c1Cl
inactive: [1] -9.8% | [2] 3.95% | [3] -6.7% | [4] 9.3% | [5] -2.9% | [6] 5.4%

CCOC(=O)/C(C#N)=C/N=c1ccccn1C
inactive: [1] 5.1% | [2] -7.95% | [3] -1.3% | [4] -25.1% | [5] -6.6% | [6] -4.5%

COc1ccc(/C=C(/NC(=O)c2ccccc2)C(=O)O)c(OC)c1C
inactive: [1] 2.4% | [2] 0.45% | [3] 1.3% | [4] -66% | [5] -17.2% | [6] -7.65%

Cc1ccc2c(c1)[n+]([O-])c1c3ccccc3[nH]c1[n+]2[O-]
inactive: [1] 63.2% | [2] 23% | [3] 22.9% | [4] 25.7% | [5] 15.2% | [6] 26.4%

O=C(O)c1cccc(-c2nn[nH]n2)c1
inactive: [1] 2.75% | [2] 0.5% | [3] -4.55% | [4] -55% | [5] 0.25% | [6] -2.7%

O=S(=O)(c1ccc(N=Cc2cccs2)cc1)c1ccc(N=Cc2cccs2)cc1
inactive: [1] -13.2% | [2] -22.1% | [3] -10.1% | [4] 10.7% | [5] 5.35% | [6] -13.8%

C=C1C(=O)OC2CC3(CO3)C3C(O)C(O)CC3(C)CC12 (stereo unspecified)
inactive: [1] 2.4% | [2] 2.45% | [3] -14.2% | [4] -13.6% | [5] -42.5% | [6] -70.7%

COc1ccc(/C=N/N2CN(C(CC(N)=O)C(=O)O)P(Nc3ncccn3)N=C2N)cc1OC (stereo unspecified)
inactive: [1] 7.55% | [2] -3.9% | [3] 0.4% | [4] -20.9% | [5] 6.65% | [6] 8.35%
